Vaccinia mCherry = inhibitors of vaccinia virus infection (mCherry reporter signal) | Vaccinia virus mCherry reporter infection, fluorescence | Potency, µM (series often up to 36.5 µM), without a hit: top-dose activity change, negative = inhibition, actives largely listed as inhibitors | 310,000 tested, 0.63% active; calls by dose curve; tested in A549 cells; further: potency means the concentration at half of the fitted maximal effect; on the % scale 0 is the no-effect control and ±100 the full control effect; nearly all actives have a fitted effect of over 35% in size
Vaccinia Venus = vaccinia inhibition (Venus reporter); Vaccinia virus Venus reporter expression, fluorescence; Potency, µM (series often up to 36.5 µM), without a hit: top-dose activity change, negative = inhibition, most hits filed as inhibitors; 330,000 tested, 0.46% active; calls by dose curve; tested in A549 cells; further: potency means the concentration at half of the fitted maximal effect; on the % scale 0 is the no-effect control and ±100 the full control effect; nearly all actives have a fitted effect of over 30% in size
LASV entry inh = blocks Lassa virus binding to or entry into cells. Lassa virus pseudotype entry inhibition, cell reporter. Potency, µM (top dose mostly 37.9 µM), inactives show at the top dose activity change, negative = inhibition, hits mostly inhibitors. 300,000 tested, 1.2% active; calls by dose curve; tested in HEK293 cells; further: potency means the concentration at half of the fitted maximal effect; on the % scale 0 is the no-effect control and ±100 the full control effect; nearly all actives have a fitted effect of over 50% in size
Cycloheximide cs = affects cycloheximide protein synthesis inhibition readout, counter-screen; cell reporter, cycloheximide protein synthesis inhibition counterscreen; max response, %; 300,000 tested, 12% active; in the data active means max response mostly above about 13%, no sharp cut-off; inactive means mostly below about 14%; further: read at 38.3 µM for the half of the compounds with a filed dose; 0% is about no effect
Marburg entry inh = Marburg virus entry inhibition | Marburg virus pseudotyped entry inhibition, cell reporter | Potency, µM (series often up to 37.8 µM), for inactives: top-dose activity change, negative = inhibition, usual class: inhibitors | 300,000 tested, 1.8% active; calls by dose curve; tested in HEK293 cells; further: potency means the concentration at half of the fitted maximal effect; on the % scale 0 is the no-effect control and ±100 the full control effect
Shiga inhibitor = Shiga toxin inhibition; Vero cells, Shiga toxin protein synthesis inhibition reporter; inhibition, % at 38.7 µM; 290,000 tested, 9.2% active; AID 2315; in the data active means inhibition mostly above about 28%, no sharp cut-off; inactive means mostly below about 43%; further: 0% is about no effect
An asterisk follows results filed as active; i = inactive; u = inconclusive; x = not tested or not shown; + = active, no number; ! = not active in a repeat; [ ] = another dose, or the depositor's remark. The sample as a whole holds a higher share of hits than the screen did.

SMILES	Vaccinia mCherry	Vaccinia Venus	LASV entry inh	Cycloheximide cs	Marburg entry inh	Shiga inhibitor
CCCC(=O)Nc1cc(-c2nc3ncccc3o2)ccc1Cl	i	-4.3%	1.0%[46.1 µM]	6.0	18.0%[46.1 µM]	-9.9
O=C(c1ccc(OCCCc2cnc[nH]2)cc1)C1CC1	x	x	u	34.5*	u	80.1*
OC1CCN(c2c3c(nc4cc(-c5cccc(F)c5)nn24)CCCC3)CC1	-6.8%	2.0%	-24.1%	32.6*	u	81.5
Nc1[nH]c(N=NC(=O)c2ccc(F)cc2)c2ccccc12	i	-14.3%	-25.5%	90.9*	u	121.1*
O=C(NCc1ccncc1)C(=O)Nc1nc2ccccc2s1	x	x	2.4%	41.8*	26.5%	52.0*
O=C(CN1CCN(c2ccccc2)CC1)Nc1ccc(OCc2ccccc2)cc1	x	x	u	-2.2	u	10.4
CC(=O)/C(N=Nc1cccc(C(F)(F)F)c1)=C(\C)O	-17.0%	0.3%	11.1%[46.1 µM]	1.0	2.8%[46.1 µM]	11.4
Cc1ccc2c(CN(C)Cc3ccccc3)cc(=O)oc2c1	0.3%	2.4%	u	x	x	x
CC12CCC(C3NC(=S)NN=C31)C2(C)C (stereo not drawn)	i	1.3%	2.1%[46.1 µM]	x	u	x
COc1ccc(C2/C=C\CN(C(=O)Nc3ccccc3-c3ccccc3)CC(=O)N2Cc2ccc(F)cc2)cc1 (stereo not drawn)	-13.3%	u	x	62.0*!	x	151.7*!
CCO[C@H]1[C@H](NC(=O)c2cccnc2)c2ccccc2C12CCN(C(=O)c1ccoc1)CC2	-2.8%	6.4%	x	x	x	x
COc1ccc(C(=O)Nc2nc3ccccc3s2)cc1	x	x	x	8.0	x	22.0
O=C(COc1ccc(Br)cc1)NCCN1CCCC1	x	x	x	-4.3	x	x
Cc1ccc(C2=Nc3cccnc3C(c3ccccc3)=NN2)cc1	-2.5%	-18.7%	u	49.0*	u	79.2*
C/C(=N\NC(=O)CNC(=O)c1cccs1)c1ccc(Cl)c(Cl)c1	-25.2%	-13.0%	-23.5%[46.1 µM]	-2.5	u	1.2
Cc1ccc(C(=O)CCC2CCCCC2=O)cc1 (stereo not drawn)	x	x	u	33.1*	u	101.5*
O=C(Nc1cccc(O)c1)c1cc2nc(-c3ccc(Br)cc3)cc(C(F)(F)F)n2n1	-5.4%	-13.3%	30.3%[46.1 µM]	x	5.5%[46.1 µM]	x
Cc1ccc2c(c1)c1c(c(=O)n(Cc3ccccc3)c(=O)n1Cc1cccc(F)c1)n2C	2.2%	2.5%	8.9%[46.1 µM]	x	x	x
O=C(c1ccc(-c2ccc([N+](=O)[O-])cc2)o1)N1CCN(S(=O)(=O)c2cccs2)CC1	-29.8%	-6.5%	-12.1%	x	-8.9%	x
COc1cc(NS(C)(=O)=O)ccc1Cc1c2ccccc2nc2ccccc12	1.26µM*	u	x	x	x	x
O=S(=O)(Nc1nc2ccccc2nc1N1CCc2ccccc2C1)c1ccc(Br)cc1	-15.3%	-5.9%	u	44.3*	u	33.2*
Cc1cnc(NC(=O)CC(C)c2ccccc2)s1 (stereo not drawn)	-13.4%	-20.7%	3.8%[46.1 µM]	28.4*	u	59.6*
NC[C@H](Cc1ccccc1)NCCCCC1CCCCC1	u	-3.8%	x	x	x	x
Cc1ccc(-c2nc3cc(Cl)ccc3o2)cc1NC(=O)COc1ccccc1C	20.5%	10.6%	x	x	x	x
O=C(Nc1ccccc1)c1cc(S(=O)(=O)NCc2ccncc2)ccc1Cl	-2.7%	-18.0%	u	1.2	u	-3.0
SMILES	Vaccinia mCherry	Vaccinia Venus	LASV entry inh	Cycloheximide cs	Marburg entry inh	Shiga inhibitor
Cc1cccc(NC(=O)c2ccc(OC3CSC3)cc2)c1	-17.6%	-8.9%	u	43.4*	u	62.0*
C[C@@H]1C=CCCO[C@]12C(=O)N(CC1CC1)c1cccc(Br)c12	x	x	x	x	-10.1%[14.2 µM]	x
CC(Oc1ccccc1)C(=O)NC1=NCCS1 (stereo not drawn)	-3.9%	-30.0%	u	38.1*	u	79.5*
Nc1ccc(Oc2cccc(Oc3ccc(N)cc3)c2)cc1	-21.2%	-2.7%	u	-16.7	u	-20.6
COc1ccc(CNCCC(c2ccc(F)cc2)c2ccc(OC(C)C)cc2)cc1OC (stereo not drawn)	u	u	u	-8.9	u	-10.1
CN(Cc1cc(Cl)cc(Cl)c1)CC(C(=O)c1ccccc1)c1ccccc1 (stereo not drawn)	-18.3%	-17.6%	u	x	u	x
O=Cc1cccc(OC(=O)Nc2ccccc2)c1	-25.4%	-6.9%	2.2%	x	u	x
COc1ccc(-n2cnc3cc(NS(=O)(=O)c4ccccc4)ccc32)cc1	-23.0%	u	u	20.9*	u	36.8*
COc1ccccc1-c1noc(-c2ccccc2)n1	-2.4%	0.0%	-27.8%	49.2*	u	89.2*
COc1ccc(C)cc1S(=O)(=O)Nc1cccc(-c2ccc(N3CCCCCC3)nn2)c1	x	x	x	20.1*	x	26.7
COc1ccc(-c2cnnn2-c2ccc(NC(=O)c3ccccc3OC)cc2)cc1	-13.7%	-11.9%	-21.0%[46.1 µM]	x	x	x
CC(C)CN(C)C(=O)CCc1nnc(Cc2cccc(C(F)(F)F)c2)o1	-1.3%	-14.9%	18.7%[46.1 µM]	46.9*	0.7%[46.1 µM]	109.4*
O=C(/C=C/c1ccco1)NCC1OCCc2ccccc21 (stereo not drawn)	i	2.5%	-1.2%	-0.9	-5.4%[46.1 µM]	16.9
CC1CCN(S(=O)(=O)c2ccc3c(c2)N(CC(=O)NC(C)c2ccccc2)C(=O)CO3)CC1 (stereo not drawn)	-13.6%	-13.1%	-1.4%[46.1 µM]	x	-29.2%[46.1 µM]	x
COc1ccc(CNC(=O)Nc2ccccc2)cc1	0.6%	0.1%	x	45.3*	x	65.3*
CC(=O)c1cccc(NC(=O)CN2C(=O)CC(c3ccc(C)cc3C)=Nc3ccccc32)c1	-14.8%	-8.3%	u	x	x	x
O=C(/C=C/Nc1ccc(Oc2ccccc2Cl)cc1)c1ccco1	-21.1%	-24.5%	u	37.3*	u	117.3*
O=C(Nc1ccc2c(c1)OCO2)Nc1ccccc1F	x	x	x	57.1*	x	108.5*
OC(c1ccccc1)c1ncc(-c2ccc(Oc3ccccc3)cc2)[nH]1 (stereo not drawn)	15.8µM*	u	x	x	x	x
Cc1nn(-c2nc3ccccc3s2)c(N)c1Sc1ccc(F)cc1	-2.6%	-7.6%	-0.8%	20.3*	u	48.5*
CCOc1ccc(CN2CCN(Cc3cn(CC)nc3C)CC2CCO)cc1 (stereo not drawn)	x	x	x	-0.8	x	5.0
CCOc1cc(CNC(=O)NC2COc3ccc(OC)cc3C2)cc(OCC)c1OCC (stereo not drawn)	-8.0%	-9.1%	0.0%[46.1 µM]	x	x	x
Cc1cccc(NC(=O)C(=O)c2cc(C)n(-c3ccccc3)c2C)c1C	-3.8%	-4.3%	u	x	-24.9%[46.1 µM]	x
Cn1nc(C(=O)Nc2ccc(S(=O)(=O)NCc3ccco3)cc2)c2ccccc2c1=O	-22.9%[7.34 µM]	-8.3%[7.34 µM]	x	52.6*	x	52.3*
Cc1ccc(N2C(=O)c3ccccc3C2=O)cc1C	i	-8.1%	11.8%	13.2	-1.5%	25.7
Cc1oc(-c2ccccc2Cl)nc1CSCC(=O)NC1CCCC1	i	-22.0%	-13.4%	-1.0	-13.1%[46.1 µM]	-6.6
Cc1cc(C)c(OCC(=O)Nc2cccc(O)c2)cc1C	x	-28.6%	0.3%	28.3*	-0.3%	59.0*
CN(C)c1ccc(CN(C(=O)c2cc3ccccc3oc2=O)C2CCS(=O)(=O)C2)cc1 (stereo not drawn)	x	x	x	47.5*	x	62.5*
C/C(=N\NC(=O)c1cccs1)c1c(O)cc(C)oc1=O	x	x	x	51.1*	x	84.1*
